About 2,200 (0.71%) of roughly 310,000 compounds showed an effect of 50% or more. Effects have a minus sign here. Many of the other results were omitted from the sample, so strong results are more common in it than they were.
target: human ether-à-go-go-related gene (hERG) potassium channel (human, UniProt Q12809); assay: primary screen, population patch clamp on CHO cells stably expressing hERG; higher = less effect of the substance
Sequence (Q12809 whole entry, looked up): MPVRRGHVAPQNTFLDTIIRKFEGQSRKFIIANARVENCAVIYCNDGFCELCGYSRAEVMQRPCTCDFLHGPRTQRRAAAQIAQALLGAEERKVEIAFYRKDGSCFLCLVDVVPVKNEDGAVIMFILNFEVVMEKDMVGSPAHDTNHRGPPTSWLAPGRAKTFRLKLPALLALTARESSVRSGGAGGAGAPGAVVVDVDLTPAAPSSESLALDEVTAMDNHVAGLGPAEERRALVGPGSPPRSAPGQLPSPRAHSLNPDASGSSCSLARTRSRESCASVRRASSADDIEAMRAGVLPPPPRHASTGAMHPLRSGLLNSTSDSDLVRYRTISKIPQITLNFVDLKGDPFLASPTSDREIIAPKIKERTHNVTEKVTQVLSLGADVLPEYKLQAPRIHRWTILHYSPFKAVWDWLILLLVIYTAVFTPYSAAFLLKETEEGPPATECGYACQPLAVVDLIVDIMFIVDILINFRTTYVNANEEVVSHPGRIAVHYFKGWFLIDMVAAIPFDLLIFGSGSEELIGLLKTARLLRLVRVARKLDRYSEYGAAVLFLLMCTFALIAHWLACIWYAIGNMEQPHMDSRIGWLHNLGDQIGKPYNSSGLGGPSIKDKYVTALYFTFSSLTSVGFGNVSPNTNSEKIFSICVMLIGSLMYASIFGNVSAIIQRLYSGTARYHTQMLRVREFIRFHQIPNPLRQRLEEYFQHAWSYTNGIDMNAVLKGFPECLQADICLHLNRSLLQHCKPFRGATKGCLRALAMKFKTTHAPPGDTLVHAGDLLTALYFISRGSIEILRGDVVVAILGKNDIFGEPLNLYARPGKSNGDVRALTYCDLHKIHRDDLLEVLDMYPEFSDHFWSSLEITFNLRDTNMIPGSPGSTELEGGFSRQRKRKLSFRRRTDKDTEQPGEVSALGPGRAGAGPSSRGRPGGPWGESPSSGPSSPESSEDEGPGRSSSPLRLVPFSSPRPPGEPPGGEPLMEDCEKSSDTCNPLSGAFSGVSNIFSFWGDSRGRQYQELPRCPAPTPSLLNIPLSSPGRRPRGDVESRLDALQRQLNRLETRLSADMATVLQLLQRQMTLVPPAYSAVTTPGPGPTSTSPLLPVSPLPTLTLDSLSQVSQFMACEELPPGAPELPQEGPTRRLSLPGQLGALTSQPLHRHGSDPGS

| SMILES | hERG current change (%, negative = inhibition) at 1uM |
| --- | --- |
| O=C(O)C(=O)O.c1ccc(COc2ccc(OCCCCN3CCCC3)cc2)cc1 | -28.2% |
| CCOc1ccc(CN2CCN(Cc3cccn3-c3ncccn3)CC2CCO)cc1 (centres unmarked) | -84% |
| O=Cc1ccc(-n2nncc2-c2ccc([N+](=O)[O-])cc2)cc1 | -12.4% |
| CC(C)CCC(CCN1CCCC1)c1ccc2c(c1)OCO2.O=C(O)C(=O)O (centres unmarked) | -83.3% |
| CC1CC(C)CN(S(=O)(=O)c2ccc(Oc3ccc([N+](=O)[O-])cc3)cc2)C1 (centres unmarked) | 14.4% |
| C=CCn1c(SCC(=O)Nc2cccnc2Cl)nnc1-c1ccc(C(C)(C)C)cc1 | 9.68% |
| COc1ccc(C)cc1S(=O)(=O)NCC(c1ccc2c(c1)OCO2)N1CCOCC1 (centres unmarked) | 5.86% |
| CCCCC(=O)O[C@]1(C(=O)CO)CC[C@H]2[C@@H]3CCC4=CC(=O)CC[C@]4(C)[C@H]3[C@@H](O)C[C@@]21C | 11.4% |
| CSc1ccc(CNc2ncc(-c3cccc([N+](=O)[O-])c3)n2C)cc1.O=C(O)C(=O)O | -26.5% |
| Cc1cccc(CN2CCN(CC(=O)NCCCN3CCCC3=O)C2=O)c1 | 11.8% |
| OCCC1CN(CCCc2ccccc2)CCN1Cc1ccccc1 (centres unmarked) | -35.6% |
| COc1ccc(/C=N/Nc2nc(N3CCCC3)nc(N3CCCC3)n2)cc1O | 7.51% |
| O=C(CC1NCCNC1=O)Nc1cccc([N+](=O)[O-])c1 (centres unmarked) | 6.97% |
| Clc1cccc(Cl)c1CN1CCN(c2ccccc2)CC1 | 15.9% |
| CCOc1ccccc1N1CCN(CC(=O)Nc2ccccc2C(=O)NC2CC2)CC1 | -23.5% |
| Cn1c(=O)c2c(nc(N3CCN(c4ccc([N+](=O)[O-])cc4)CC3)n2C)n(C)c1=O | -81.7% |
| COc1cccc(-n2c(SCC(=O)Nc3nccs3)nnc2-c2ccoc2C)c1 | -84.6% |
| COc1ccc(-c2c[n+]3c(n2-c2ccccc2)CCCCC3)cc1.[Br-] | 2.74% |
| CNc1nc(SC)nc2ccccc12 | 16.4% |
| CC(=O)Nc1ccc(NC2CCCCC2NS(=O)(=O)c2ccc(Cl)cc2)cc1 (centres unmarked) | 12% |
| O=C(NCCCCO)C(F)(F)C(F)(F)C(F)(F)C(=O)NCCCCO | 14.4% |
| CN1CCN(C(=O)c2cnn(-c3ccccc3)c2NC(=O)c2ccccc2Br)CC1 | 15.2% |
| COc1nc(-c2ccccc2)ccc1-c1noc(COc2ccccc2)n1 | 17.7% |
| COC(=O)c1cc(S(=O)(=O)Nc2cccc(S(N)(=O)=O)c2)oc1C | 8.79% |
| CC(C)(C)c1ccc(COn2ccnc2)cc1 | 21% |
| O=C1N(Cc2cccc(Cl)c2)C[C@@H]2C[C@@H](c3cccn3-c3cccnc3)N3CCC[C@@]123 | 3.63% |
| Cc1ccc(NC(=O)C2C(c3ccccc3)C2(Cl)Cl)c(C)c1 (centres unmarked) | 2.95% |

| SMILES | hERG current change (%, negative = inhibition) at 1uM |
| --- | --- |
| O=C(CCC(=O)N1CCOc2ccccc21)NCCCN1CCN(Cc2ccccc2)CC1 | -41.9% |
| CCOC(=O)N/N=C/c1ccc(C)o1 | 5.21% |
| Cc1cccn2c(=O)c3cc(C(=O)NC4CCCCC4)n(C)c3nc12 | 13.8% |
| Fc1cccc(CN2CCN(Cc3nc(CCc4ccccc4)no3)CC2)c1 | 3.49% |
| O=[N+]([O-])c1cc(C(F)(F)F)cc([N+](=O)[O-])c1NN=C1CCCCC1 | 9.66% |
| CCOC(=O)c1c(N2CCN(c3ccccc3)CC2)cc(C)nc1C.O=C([O-])C(=O)[O-] | -69% |
| Cc1nnc(NCc2n[nH]c(=O)c3ccccc23)c2ccccc12 | 9.65% |
| CC(C)n1c(N2CCN(CC(=O)NCc3cccs3)CC2)nc2ccccc21 | -30.9% |
| COc1ccc(S(=O)(=O)N2CCN(C3CCN(Cc4ccccc4)CC3)CC2)cc1 | -15.6% |
| Cn1c(=O)cc(SCC(=O)N2CCCC2)c2ccccc21 | 9.79% |
| COc1ccc(CN2CCC(C(=O)Nc3ccc(Oc4ccccc4)nc3)CC2)cc1F | -37.8% |
| CC(=O)N(C(C)=O)S(=O)(=O)c1ccc(N=NN2CCCCC2)cc1 | 11.6% |
| O=C1c2ccccc2C(=O)c2c1cccc2N1CCN(CCO)CC1 | -64.7% |
| Cc1ccc(-c2cc(C(=O)N3CCCc4ccccc43)no2)cc1 | -75.5% |
| CCOc1ccc(CN2CCCC(CNC(=O)c3ccc(F)cc3)C2)cc1CO (centres unmarked) | -50.5% |
| Cc1cc(Cl)ccc1OCC(O)CN1C(C)CCCC1C.Cl (centres unmarked) | -46.3% |
| CCOc1ccc(C(=O)Nc2ccc(S(=O)(=O)N3C[C@@H]4C[C@@H](C3)c3cccc(=O)n3C4)cc2)cc1 | -1.43% |
| Cc1ccc(C(=O)N/C(=C\c2ccc(F)cc2)C(=O)NCc2ccncc2)cc1 | -81.2% |
| C=CCOC(=O)Nc1ccc(Cl)cc1NC(=O)OCC=C | 0.411% |
| COc1cc(C(=O)N2CCN(C3CCCCC3)CC2)cc(OC)c1OC.O=C(O)C(=O)O | 14.5% |
| COC(=O)c1ccc(CN2CCN(CCCc3ccccc3)C(CCO)C2)cc1 (centres unmarked) | -29.1% |
| Cc1cccn2c(=O)c3cc(S(=O)(=O)c4ccccc4)c(=N)n(CC4CCCO4)c3nc12 (centres unmarked) | 7.88% |
| COc1ccc(C(=O)NC2CC2)cc1OC1CCN(Cc2ccc(F)c(F)c2)CC1 | -70.2% |
| COc1ccc(N2CCN(CC(O)COC(c3ccc(F)cc3)c3ccc(F)cc3)CC2)cc1.O=C(O)C(=O)O (centres unmarked) | -74% |
| COc1ccccc1NS(=O)(=O)c1cc(NC(=O)C2CC2)ccc1N1CCOCC1 | 19.5% |
| O=C(CN(C1CCCCC1)S(=O)(=O)c1ccc(Cl)cc1)NCc1cccnc1 | -60.6% |
